A selection: hits, their analogues and other compounds. The true share with any hit is near 2.1%.
Myeloid diff 2 – promotes myeloid progenitor differentiation. ER-HoxA9 myeloid progenitors, lysozyme-GFP differentiation, flow cytometry. AID 624256. calls only at 10 µM. hit rate 1% among 360,000;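 active = normalized GFP-positive differentiation at or above the plate's own cutoff, the solvent-only control mean plus 3 SD; inconclusive = no clear call, values can overlap the other calls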;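 note: cells exposed to compound for four days before flow analysis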
TPT1 inhibitor – C. albicans TPT1 enzyme inhibition | AID 1962 | inhibition, % at 5 µM | hit rate 0.81% among 300,000 | recombinant caTPT1, FP RNA substrate dephosphorylation;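 active = inhibition above the mean of all tested compounds plus 3 SD, set per screening campaign, cut at about 24% in these data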;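 note: plate controls were DMSO alone for no effect and ferristatin control at 100 nM for full effect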
HNF4A DNA FP – change in binding of human HNF4 alpha to DNA | P41235 | HNF4a-FITC DNA binding, fluorescence polarization, 1 h | activity change, % at 10 µM | hit rate 0.3% among 360,000 | AID 1224865; in the data active = activity change above about 30%, passing the limit was not always enough
Rpn11 inh – Rpn11 (human) deubiquitinase inhibition; human 26S proteasome, Ub4-pepOG fluorescence polarization; 20S core pre-blocked with epoxomicin; hit rate 0.59% among 360,000; AID 588493; inhibition, % at 20 µM; O00487;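 active = inhibition at 20 µM, scaled to each plate's controls, above about 33%, limit read from the data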
Target sequence (O00487 whole entry, looked up): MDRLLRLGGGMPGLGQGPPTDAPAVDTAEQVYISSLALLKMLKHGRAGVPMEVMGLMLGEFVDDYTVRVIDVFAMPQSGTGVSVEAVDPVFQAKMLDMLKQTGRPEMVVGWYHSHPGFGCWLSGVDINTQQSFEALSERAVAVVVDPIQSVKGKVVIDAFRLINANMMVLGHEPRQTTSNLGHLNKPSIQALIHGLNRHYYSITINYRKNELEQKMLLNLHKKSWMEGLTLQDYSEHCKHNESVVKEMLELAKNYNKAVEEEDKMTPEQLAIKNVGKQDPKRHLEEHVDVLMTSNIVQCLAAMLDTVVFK
Myeloid diff CP1 – compounds promoting myeloid differentiation; shares compounds with Myeloid diff 2; ER-HoxA9 myeloid progenitors, GFP/Mac1 double-positive flow; hit rate 2% among 2,300; calls only;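 active = share of green or green-and-red cells above 9 and 9% in run 1 or 4 and 3% in run 2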
GFP autofluor – flagged as fluorescent in myeloid differentiation counter-screen; shares compounds with Myeloid diff 2; ER-HoxA9 myeloid progenitors, no estrogen, GFP autofluorescence flow cytometry; vehicle wells 0%, positive control 100%; fluorescence response, % (no concentration beside the values); hit rate 7.4% among 2,300;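 active = over 5% cells positive for green fluorescent reporter, or over 2% positive for both it and APC stain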;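 note: range taken on the double positive population between DMSO and positive control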
The depositor's hits bear a star; i = inactive; ? = inconclusive; · = not tested or not shown; + = active, no number.

SMILES	Myeloid diff 2	TPT1 inhibitor	HNF4A DNA FP	Rpn11 inh	Myeloid diff CP1	GFP autofluor
CCOC(=O)C1(CC2CC2)CCN(C(=O)c2cccnc2C)CC1	i	-0.6	-3.6	10.3	i	0.3
c1ccc(C2Nc3ccccc3-c3nc4ccccc4n32)cc1 (stereo not given)	i	-6.3	0.3	-16.1	·	·
CN(C)S(=O)(=O)N1CCC(n2nccc2NC(=O)CCCc2ccccc2)CC1	i	-0.2	-2.7	-9.8	·	·
CCc1ccc(C(=O)NNC(=O)c2c(CC)noc2C)cc1	i	4.7	-41.3	0.0	·	·
Nc1nc(-c2cccnc2)nn1C(=O)c1ccc(F)cc1	i	·	-9.0	-2.4	·	·
Cn1c(N)c(C(=O)COC(=O)c2ccccc2C(=O)c2ccc(Cl)cc2)c(=O)n(C)c1=O	i	·	-0.1	5.0	i	0.7
CCCC1=[N+](CC)CCn2c(C)ccc21	i	-0.1	-3.3	1.7	·	·
CCC[C@H]1CC(=O)C=C(c2ccc(OC)cc2)ON1C(=O)OC(C)(C)C	i	·	0.6	3.2	i	0.0
Cc1nc(Cl)c(C(=O)NCc2ccccc2)c(C)c1Cl	i	-3.5	-0.6	-2.1	·	·
COc1ccccc1NC(=S)N(Cc1ccco1)Cc1cc2ccc(C)c(C)c2[nH]c1=O	?	-2.9	2.4	29.5	·	·
COC(=O)c1cc(S(=O)(=O)N2CCCCC2)ccc1N1CCOCC1	·	0.0	-0.3	2.9	·	·
COc1ccc(NC(=O)C(c2ccccc2F)n2c(=O)c(-c3ccco3)nc3ccccc32)cc1 (stereo not given)	i	·	16.2	·	·	·
Cc1ccccc1NC(=O)Cc1nc(COC(=O)c2nccnc2N)cs1	i	·	2.2	11.8	·	·
Cc1nc2ccccc2c(=O)n1Cc1ccco1	i	-0.2	-2.5	1.9	·	·
CCCCN1C(=S)NC[C@@H]1Cc1ccccc1	i	-4.5	-2.9	-2.7	·	·
COc1ccc(CN(C)c2ccc(S(=O)(=O)N3CCN(C)CC3)cc2[N+](=O)[O-])cc1OC	i	·	-1.2	0.4	i	0.9
CSc1nc(C(=O)N2CCCC(Nc3ccc(C)c(C)c3)C2)cs1 (stereo not given)	i	2.2	0.9	-3.6	·	·
COc1ccc(NC(=O)/C(=C\c2ccco2)NC(=O)c2ccco2)cc1	i	-2.1	7.3	30.2	i	0.3
Cc1ccc(S(=O)(=O)c2ccc([N+](=O)[O-])o2)cc1	?	·	3.1	1.3	·	·
O=C1NCCN1c1ccc(CN2CCN(C3CCCCC3)C(CCO)C2)cc1 (stereo not given)	i	2.1	-2.6	-7.0	i	0.0
Cc1nc(N)c(C#N)c(-c2cccnc2)c1C	+	-1.0	2.7	-3.7	i	0.3
COC(=O)C(C)Sc1nnc2n(-c3cccc(C)c3)c(=O)c3c4c(sc3n12)CCCC4 (stereo not given)	i	-1.4	2.6	0.1	i	0.4
COc1cccc(-c2cnc(C(O)c3ccc(Cl)c(Cl)c3)[nH]2)c1 (stereo not given)	i	·	2.5	-1.1	·	·
COC(=O)c1cc(S(=O)(=O)N2CCOCC2)ccc1Sc1ccccc1N	i	1.4	0.1	-14.9	i	0.3
CCOC(=O)c1c(O)c(Cl)c(C)[nH]c1=O	i	-4.1	6.4	-11.2	·	·
SMILES	Myeloid diff 2	TPT1 inhibitor	HNF4A DNA FP	Rpn11 inh	Myeloid diff CP1	GFP autofluor
COc1cc(C2C(C#N)=C(N)Oc3cc(O)ccc32)cc2c1OCO2 (stereo not given)	i	-0.5	5.0	9.1	·	·
O=C(CCS(=O)(=O)c1ccc(Cl)cc1)Nc1nnc(-c2ccco2)o1	+	3.0	-1.5	-4.7	i	0.0
COc1ncnc2c1sc1nc(-c3ccccc3)c3c(c12)CCCC3	i	-1.9	-0.8	4.7	·	·
COc1cc(/C=C2\SC(=O)NC2=O)ccc1OCC(=O)N1CCOCC1	i	·	3.1	2.2	·	·
Cc1ccc(/C=C/C(=O)N2CCc3ccccc32)o1	i	2.5	-17.0	-13.3	i	0.0
CCCCCCSc1ccc(-c2nc3cnccn3c2NC2CCCCC2)cc1	i	·	14.9	·	i	18.4*
Cc1ccc(-c2nnc(CCC(=O)NCC3C4CC5CC(C4)CC3C5)o2)s1 (stereo not given)	i	1.4	2.5	5.4	·	·
Cc1ccc2nc3c(cc(S(=O)(=O)c4ccccc4)c(=N)n3Cc3ccco3)c(=O)n2c1	i	-0.2	-10.8	0.8	·	·
COc1ccc(Cn2c(C3CC3)nc3ccc(NC(=O)c4cccnc4)cc3c2=O)cc1	+	-2.3	3.4	1.0	i	13.6*
COc1cccc(CNC(=O)C(CCSC)NS(=O)(=O)c2ccc3c(c2)oc(=O)n3C)c1 (stereo not given)	i	-4.0	1.1	-8.4	i	5.8*
Cc1ccc(S(=O)(=O)N2[C@@H](c3ccccc3F)C(C(=O)O)=CC[C@H]2c2ccc3c(c2)OCO3)cc1	i	-1.4	-5.6	1.2	·	·
Cc1occc1-c1nnc(SCC(=O)c2c[nH]c3ccccc23)n1C	i	2.7	-0.4	5.8	·	·
COc1ccccc1C(CCNCc1ccc(N(C)C)cc1)c1ccc(OC(C)C)cc1 (stereo not given)	i	-0.2	-2.8	-20.2	i	0.0
COc1ccc(CNC(=O)c2cccc3c(-c4cccnc4)coc23)cc1OC	i	·	-0.5	2.7	i	1.1
COc1ccc(NC(=O)COC(=O)C2CCCN2C(=O)OC(C)(C)C)cc1Cl (stereo not given)	i	·	-2.9	-0.9	·	·
O=C(CCc1nnc(CCC2CCCCC2)o1)NCc1ccon1	i	-2.6	1.0	-5.8	·	·
O=C(O)c1ccc(-n2cccc2/C=C2/NC(=O)N(c3cccc(Cl)c3)C2=O)cc1	+	·	-66.1	·	i	0.2
Nc1nonc1C(=O)N/N=C/c1cc2c(cc1Br)OCO2	i	-0.8	-0.7	20.2	·	·
COc1cccc(/C(O)=C/c2nc3ccc(C(=O)NCCc4ccc(Cl)cc4)cc3[nH]c2=O)c1	+	·	7.0	-56.2	i	0.0
O=C(NCCN1CCOCC1)c1cc(S(=O)(=O)NCCCN2CCCC2=O)ccc1Cl	i	-0.4	4.0	-6.4	·	·
Cc1ccc(Cn2ncc3c(N4CCN(C)CC4)ncnc32)cc1	i	0.7	5.3	2.2	·	·
Cc1ccc(-n2c(O)c(/C=C3/C(c4ccccc4)=Nc4ccccc43)c(=O)[nH]c2=O)cc1	?	5.9	4.2	24.8	·	·
N=C1C(c2ccccc2)=C(O)CN1NC(=O)c1ccc(Cl)cc1	i	-1.7	0.7	-4.0	·	·
OC1c2c(F)cccc2N=C2CCCCCN21 (stereo not given)	i	·	-0.2	-0.4	·	·
COc1ccc2cc(CN(CC3CCCO3)S(=O)(=O)c3ccccc3)c(=O)[nH]c2c1 (stereo not given)	+	-1.6	-2.8	2.6	i	0.0
O=C(O)CCC(=O)NNC(=O)c1ccc(-c2ccccc2)cc1	i	-3.0	-1.3	-10.4	i	1.9
COCCCNc1nc2cc(OC)c(OC)cc2c2nc(-c3ccccc3)nn12	+	2.6	6.2	-1.2	i	0.5
O=C1c2ccccc2C(=O)C1Cc1cccc2ccccc12	i	0.2	4.9	-11.0	i	0.0
CCc1ccc(C=C2SC(=S)N(CCCC(=O)Nc3ccc(C(=O)O)cc3)C2=O)cc1	i	·	-2.0	2.9	i	0.0
c1ccc(CNc2ncnc3scc(-c4cccs4)c23)nc1	i	0.8	-3.2	6.2	i	0.9
